In PubChem BioAssay AID504332 (National Center for Advancing Translational Sciences (NCATS), 2011):
The campaign covered roughly 350,000 compounds. About 31,000 (8.9%) were called active. Entries that show only a call come without a potency. Roughly 15% stayed inconclusive and do not appear here. The sample as a whole holds a higher share of actives than the screen did. A number with no mark means an inactive call. Calls follow the shape of the dose curve; as a rule, active = well fitted inhibition curve with a large enough effect; inconclusive = small, poorly fitted or top-dose-only effect; inactive = no such curve, though single readings can be large or run the other way.

Target: Histone-lysine N-methyltransferase EHMT2 (Homo sapiens) (UniProt Q96KQ7)
Assay: qHTS Assay for Inhibitors of Histone Lysine Methyltransferase G9a; also: nearly all actives have a fitted effect of over 75% in size
Details: G9a H3K9 monomethylation, AlphaScreen, 2 h; series mostly up to 59 µM
In short: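 G9a (20 nM) preincubated 15 min RT with compounds, then 500 nM biotinylated H3K9 peptide and 20 uM SAM added; 2 h RT reaction. Monomethyl-H3K9 product detected by AlphaScreen with anti-H3K9me1 antibody, streptavidin donor and anti-rabbit IgG acceptor beads.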
Potency is read from the fitted curve at half-maximal effect.

Chain of Histone-lysine N-methyltransferase EHMT2 (Homo sapiens) (Q96KQ7 913-1193 limits assumed): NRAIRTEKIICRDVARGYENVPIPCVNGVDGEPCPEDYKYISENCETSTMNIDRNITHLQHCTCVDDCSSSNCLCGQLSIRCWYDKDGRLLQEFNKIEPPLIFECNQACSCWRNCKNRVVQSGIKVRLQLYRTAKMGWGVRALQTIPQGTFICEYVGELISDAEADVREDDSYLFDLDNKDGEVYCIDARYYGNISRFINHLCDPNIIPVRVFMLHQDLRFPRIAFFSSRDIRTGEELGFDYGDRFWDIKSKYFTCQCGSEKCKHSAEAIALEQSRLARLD

Row | SMILES | Potency | activity, negative = inhibition
1 | CC(C)Sc1ncnc2c1cnn2-c1ccccc1 | inactive | 
2 | CCCOC(=O)CC1C(=O)NCCN1Cc1ccc(F)cc1 (stereo unspecified) |  | 10.2% [at 102 µM]
3 | COc1cccc(-c2nnc3n(CCc4ccccc4)c(=O)c4ccccc4n23)c1O | inactive | 
4 | Cc1ccccc1C(OCCN(C)C)C1CCCCC1 (stereo unspecified) | 3.16 µM (active) | 
5 | COc1cc(C(=O)N(Cc2ccc(C(C)C)cc2)C2CCS(=O)(=O)C2)cc(OC)c1OC (stereo unspecified) | inactive | 
6 | Cc1ccc(C(=O)O)cc1-c1ccc(/C=C2\SC(=O)N(CC(=O)Nc3ccc4c(c3)OCO4)C2=O)o1 | 15.8 µM (active) | 
7 | Cc1noc(/C=C/c2ccco2)c1S(=O)(=O)N1CCC(C(=O)N2CCc3ccccc32)CC1 | 44.7 µM (active) | 
8 | Cc1ccc(NN=C2C(=O)OC(C)(C)OC2=O)c(C)c1 | inactive | 
9 | Cc1cccc(C)c1NC(=O)N1CC(C)OC(C)C1 (stereo unspecified) |  | 16.9% [at 102 µM]
10 | Cc1cccc(N2CCN(C(=O)CCSCc3ccccc3F)CC2)c1C | inactive | 
11 | COC(=O)c1sc(NC(=O)COC(=O)C2CCC2)c(C(=O)OC)c1C |  | 11.6% [at 102 µM]
12 | CCC[C@H]1CCCC/C=C\CCCC(=O)OCCN1C(=O)OC(C)(C)C |  | 5.32% [at 2.33 µM]
13 | COC(=O)C(=Nc1ccccc1)/C(C(=O)C(=O)N(C)c1ccccc1)=C(\O)c1ccc(Cl)cc1 | 20 µM (active) | 
14 | O=C(c1ccc(Cl)s1)N(Cc1nnc(-c2ccccc2Cl)o1)C1CC1 |  | 9.15% [at 12.7 µM]
15 | CCc1ccccc1NS(=O)(=O)c1ccc2nc(-c3ccccc3)[nH]c2c1 | inactive | 
16 | COc1ccc(OCCNC(=O)c2cc(C3CC3)nc3c2cnn3C(C)C)cc1 | inactive | 
17 | Cc1ccc(Cl)cc1N1CCN(C(=O)c2cnc3c(-c4ccc(F)cc4)c(C)nn3c2C)CC1 | inactive | 
18 | CCn1c(SCC(=O)Nc2nc(C)cs2)nnc1C(C)NC(=O)c1ccccc1 (stereo unspecified) | inactive | 
19 | CCOC(=O)N1CCN(Cc2nc(Cc3cccc(C(F)(F)F)c3)no2)CC1 | inactive | 
20 | O=C(CCS(=O)(=O)c1ccc2c(c1)NC(=O)CS2)NCc1ccccc1Cl | inactive | 
21 | COc1cccc(CNC(=O)C(=O)NCC(c2cccs2)S(=O)(=O)c2ccccc2)c1 (stereo unspecified) | inactive | 
22 | NS(=O)(=O)c1cccc(NC(=O)COC(=O)/C=C/c2ccco2)c1 | 25.1 µM (active) | 
23 | COc1cccc(CNC(=O)CCCC(=O)Nc2cccc([N+](=O)[O-])c2)c1 | inactive | 
24 | O=C(c1cccnc1)N(c1cc2sc(=O)oc2c2ccccc12)S(=O)(=O)c1ccccc1 | 1.12 µM (active) | 
25 | Cc1cc(C)c(OCC(=O)N/N=C/c2ccco2)c(C)c1 | inactive | 
26 | COc1ccc(CNc2nc(-c3ccc(Cl)cc3)nn2C(=O)c2ccccc2)cc1 | inactive | 
